Test results as given in the supplement of paper PMC11417369.
± gives the standard deviation of the averaged measurements. The full ranking holds about 25,000 sequences; the median of “ln(normalized median fluorescence intensity)” is about 8.6, and the highest 2% start at about 10. For the sample, the highest values were picked, then their nearest neighbours and some sequences at random.

Test system: PfAP2-EXP AP2 domain (GST-tagged)
Test: gcPBM binding intensity (ln(normalized median fluorescence intensity)); higher = stronger DNA binding
Summary of the method: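 The highest Masliner-normalised natural-log median intensity across replicate spots of either probe orientation is reported as binding intensity. GST-tagged P. falciparum DNA-binding domains expressed in E. coli were applied for 1 h to an Agilent 4 × 180k array of primer-extended double-stranded 36-bp intergenic genomic probes plus negative controls, and bound protein was detected with Alexa488 anti-GST antibody and scanned at 488 nm.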

Sequence	gcPBM binding intensity (ln)
GTTATTAAATAATTCACACACATATATATATATATA [CACACA_site2260]	10.3 ± 0.45
TAAATTTGTGGGATTTCACACAGGTTTATTTACATT [CACACA_site5455]	8.13 ± 0.45
ATATATATTATAATCTGTACATAAATATATAATAAA [XGTACX_site5425]	8.39 ± 0.33
AAAAGTCTTCAAATTTGTACATATATATATATATAT [XGTACX_site3404]	10.29 ± 0.092
TATTTTATAAATTAATGTACATAAATTATATCTACT [XGTACX_site3625]	8.35 ± 0.16
ATTTTGGAAATAATATGTACATATACATAATATATA [XGTACX_site4177]	8.36 ± 0.29
AAATAAAGAAATATATGTACATATATATATATATAT [XGTACX_site5131]	10.4 ± 0.28
AAATAATTTACTTAATGTACATATATATATATATAT [XGTACX_site8594]	10.59 ± 0.092
GCTCAATGTTTTACATGTACATATATATATATATAT [XGTACX_site8210]	10.2 ± 0.33
AAAAAAAACAGACACACACACACATATACATACATA [CACACA_site2665]	8.41 ± 0.38
TTTTGATATAAAAAAAGTACATTAATAATATTAATT [XGTACX_site4248]	8.29 ± 0.37
AAATGTATATATGTATGTACATATATATATATATAT [XGTACX_site5778]	10 ± 0.35
AAAAGGAACGGACACACACACATATATATATATATA [CACACA_site5894]	10.2 ± 0.49
TGCTTATCCATTTCTACACACAAAAAAAAAAAAAAA [CACACA_site37]	8.28 ± 0.28
AAAAATTAACAAAAGGTGCAAACAAATAGTGGTTTT [GTGCAC_site9998]	8.865 ± 0.049
TTTTTATTGTTATAGTTATAATATATTATTTGATTA [XGTACX_negctrl_site27]	8.44 ± 0.4
ATAGCATATATTTTTTGTACATATGTTATATATATA [XGTACX_site2184]	8.96 ± 0.071
CATATACATAAACACACACACACATAAATAAATATA [CACACA_site4864]	8.68 ± 0.54
TATAATATAAAATATGCACACATTGGAATGGGAGAA [CACACA_site3746]	8.97 ± 0.35
AAAACTTGTCAGAATGGACACACGAATTAAAGGCCT [CACACA_site1215]	8.79 ± 0.52

Sequence	gcPBM binding intensity (ln)
TATAAATAGAGGAAGCGTACATATATATATATATAT [XGTACX_site4993]	10.1 ± 0.37
TATATTAGAAGAAATTCACACATTCATGTAATCTTA [CACACA_site4706]	8.07 ± 0.33
CTGTGTTTTGGTTGTACACACGCTACATTCTATATT [CACACA_site2698]	9.16 ± 0.28
ATATTAGATTAATTTACACACAGAAAATGAGATTTT [CACACA_site541]	8.21 ± 0.36
TGTATATTTGTTGTTACACACATATATTTTTTTTTT [CACACA_site128]	8.53 ± 0.3
TCTGTAAAGTAATGGACACACAATATATCCATTTAT [CACACA_site1536]	8.35 ± 0.35
TATTTTTAAATATAAAGTACTTATATTAACTACGAA [XGTACX_site1524]	8.27 ± 0.29
TGTATACGCATATGTACACACATATATATGTATATG [CACACA_site3087]	8.65 ± 0.16
TATAAAAATATATTTACACACTATATATATCGAAAG [CACACA_site1700]	8.52 ± 0.38
CATACATACGGACACACACACATATATATATATATA [CACACA_site5598]	10.2 ± 0.41
ATATATATATACATATGTACATATATATTTATACAT [XGTACX_site2463]	9.64 ± 0.33
TTGAATAAATTGGAATAAATATAATAAAATAAGGAA [XGTACX_negctrl_site302]	8.62 ± 0.38
TATATATATATATATATAATACGAATTTGTAGTACA [TGCATGCA_negctrl_site224]	10.2 ± 0.16
TATAAATTTAAAATGACACACACTAAAATTATTTAA [CACACA_site1239]	8.36 ± 0.42
CATATATATTTTATATGTACATATATATTTTATATA [XGTACX_site8665]	8.45 ± 0.25
AAAATTAATAAATAAACACACATATTTATATTTATA [CACACA_site7266]	8.03 ± 0.41
CTAAAATACGGACACACACACACATATATATATATA [CACACA_site6138]	10.3 ± 0.15
TATATATATTAATTTATTTATTTGTTTATTTATTTA [CACACA_negctrl_site185]	8.41 ± 0.18
TAATACCATAACAAGTGTACATAAATAATTATTGTA [XGTACX_site4949]	8.8 ± 0.44
ATATATATATATATATGTACATATGTTTGTTTCCGC [XGTACX_site5167]	10.3 ± 0.21

Sequence	gcPBM binding intensity (ln)
TTATATTAAACAAACACACACATATATATATATATA [CACACA_site2382]	10.1 ± 0.47
AGGCACGTGTTATATACACACATAATCAAATAAACT [CACACA_site7852]	8.76 ± 0.56
ATATATATATATATATGTACATATATACATATATGT [XGTACX_site1521]	10 ± 0.49
TAGTACACACAAAATACATGCGGGGTTTAATATTTA [TGCATGCA_site576]	8.78 ± 0.45
ATAAAAAAAAGAAAAACACACACATATATATATATA [CACACA_site8243]	10.2 ± 0.16
TATATCTTAATATACACACACACATATATATATATA [CACACA_site4968]	10 ± 0.35
ATATATATATATATATGTACATATATATATTATATT [XGTACX_site6303]	10 ± 0.62
CCAACATATATTATCACACACATATATATATATATA [CACACA_site2016]	10.2 ± 0.22
ATATATATATATATATGTACATATTTTTAATTATAA [XGTACX_site7444]	9.86 ± 0.13
ATTTTATTTTTTGAGTGTACTAGTTCAACAACTCCG [XGTACX_site8600]	8.72 ± 0.52
AAATGTTATATATAATGTACTTGTAAGAACGTTCCT [XGTACX_site2840]	8.67 ± 0.45
TTATAAGATTTATGTACACACATATACTCACCTCTA [CACACA_site729]	8.51 ± 0.25
CTGTATAAAACCAATGCATGTAAATATATTAATATA [TGCATGCA_site511]	9.1 ± 0.42
TACATTTAAAAAAAAACACACATATTTATATTTATA [CACACA_site7236]	8.01 ± 0.49
AGGAAAAAAGAAAAAACACACATAAATATATATATA [CACACA_site3085]	9.64 ± 0.23
GATTATTTTATAAGTACACACATTTATATATAATAA [CACACA_site2573]	8.41 ± 0.33
TTTGAATAAAAACAAAAAATTAAATTAAATTAAATA [CACACA_negctrl_site312]	8.15 ± 0.5
AAAAATTTAAGTGGGGGTACATTTTTTTAACACCTT [XGTACX_site1093]	9.46 ± 0.48
ATTTTTTTATAAAATTTTTATATAATTTATTATAAA [GTGCAC_negctrl_site96]	8.16 ± 0.52
ATATATATATATATATGTACATATATCTACATATAT [XGTACX_site7588]	10.2 ± 0.14
